For 19 compounds, Potency and outcome results are on record in PubChem BioAssay (NCATS).

Results filed as inconclusive are left out. Active and inactive are the calls of the source. Calls come from the whole dose curve; as a rule, active = well fitted curve in the direction sought with a large enough effect; inconclusive = small, poorly fitted or top-dose-only effect, or another doubt; inactive = no such curve, though single readings can be large; an effect the other way counts as inactive or inconclusive.

Test [1] is described as follows: Cell Viability - LYMP2-012 (AID 982).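 Note: cellular ATP by luciferase luminescence where a drop means cytotoxicity; cells exposed to compound for one day before reading; nearly all actives have a fitted effect of over 55% in size.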 Note: potency is the fitted concentration of half-maximal effect. The following applies: LYMP2-012 lymphoblastoid cell viability qHTS; series mostly up to 92.2 µM. For orientation: qHTS replaces the single test concentration by a dilution series.
The nature of test [2]: Cell Viability - LYMP2-014 (AID 983). Note: nearly all actives have a fitted effect of over 50% in size. Note: potency is the fitted concentration of half-maximal effect. The conditions noted are these: LYMP2-014 lymphoblastoid cells, viability qHTS; series mostly up to 92.2 µM. Put shortly: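 Decrease in intracellular ATP after 24 hr treatment at 37 C, measured by luciferase luminescence, indicated cytotoxicity. Concentration-response data were fitted with the standard Hill equation to give AC50.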
A short description of test [3]: Cell Viability - LYMP2-016 (AID 984).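 Note: cells exposed to compound for 24 hours at 37 °C; nearly all actives have a fitted effect of over 55% in size.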 Note: potency is the fitted concentration of half-maximal effect. The following applies: LYMP2-016 lymphoblastoid cell viability, qHTS; series mostly up to 92.2 µM. A digest of the protocol: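 Human lymphoblastoid LYMP2-016 cells, 2500 per well, treated with compounds for 24 h at 37 C. Viability read as intracellular ATP by CellTiter-Glo luminescence after 30 min at room temperature; AC50 from Hill fits of concentration-response.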

Test [4] can be described thus: Cell Viability - LYMP2-018 (AID 985).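 Note: compound exposure lasted 24 hr at 37 °C; nearly all actives have a fitted effect of over 50% in size.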 Note: potency is the fitted concentration of half-maximal effect. The conditions noted are these: LYMP2-018 lymphoblastoid cells, viability (qHTS); series mostly up to 92.2 µM. A digest of the protocol:
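Acute cytotoxicity is scored as a concentration-dependent drop in intracellular ATP after 24 hr exposure of the lymphoblastoid line in complete culture medium, measured by luciferase luminescence. Potency is expressed as AC50 from Hill modelling.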

The nature of test [5]: Cell Viability - LYMP2-020 (AID 986). Note: nearly all actives have a fitted effect of over 55% in size. Note: potency is the fitted concentration of half-maximal effect. The conditions noted are these: series mostly up to 92.2 µM. A digest of the protocol: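 Acute cytotoxicity in a human lymphoblastoid line is scored as a concentration-dependent fall in cellular ATP after 24 hr at 37 C in complete medium. The positive control is tetraoctylammonium bromide, and potency is given as Hill-fit AC50.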
The nature of test [6]: Cell Viability - LYMP2-022 (AID 987). Note: nearly all actives have a fitted effect of over 55% in size. Note: potency is the fitted concentration of half-maximal effect. The conditions noted are these: LYMP2-022 lymphoblastoid cell viability; series mostly up to 92.2 µM. A digest of the protocol: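 Acute toxicity in a human lymphoblastoid line is scored as decreased intracellular ATP after 24 hr compound treatment at 37 C. ATP is measured by CellTiter-Glo luminescence; curves are fitted with the Hill equation to give AC50.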

Test [7] is described as follows: Cell Viability - LYMP2-024 (AID 988). Note: nearly all actives have a fitted effect of over 60% in size. Note: potency is the fitted concentration of half-maximal effect. The conditions noted are these: LYMP2-024 lymphoblastoid cell viability; series mostly up to 92.2 µM. Put shortly: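 Acute toxicity is measured as concentration-dependent loss of intracellular ATP in a human lymphoblastoid line treated 24 hours at 37 C. Luciferase luminescence quantifies ATP; AC50 values come from standard Hill-equation modelling.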

Test [8] can be described thus: Cell Viability - LYMP2-026 (AID 989). Note: nearly all actives have a fitted effect of over 50% in size. The following applies: LYMP2-026 lymphoblastoid cell viability, qHTS; series mostly up to 92.2 µM. Put shortly:
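Concentration-dependent loss of intracellular ATP in human lymphoblastoid cells after 24 hr at 37 C, quantified by luciferase luminescence. AC50 derived from standard Hill equation.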

Test [9] in a line: Cell Viability - LYMP1-002 - Assay at 24 hr (AID 993). Note: potency is the fitted concentration of half-maximal effect. The conditions noted are these: LYMP1-002 lymphoblastoid cells viability; series mostly up to 92.2 µM. Put shortly: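 qHTS, LYMP1-002 lymphoblastoid, 24 h cpd, 37 C, CellTiter-Glo ATP luminescence; AC50 via Hill eq.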
In test [10] the target is Alpha-galactosidase A (Homo sapiens) (UniProt P06280). The test is described as follows: Counterscreen for Glucocerebrosidase Inhibitors: qHTS Assay for Human alpha-Galactosidase at pH 4.5 (AID 992). The conditions noted are these: purified enzyme, fluorogenic substrate; series mostly up to 76.9 µM. Put shortly:
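Quantitative HTS: compounds tested from 0.7 nM up to 77 uM against 2 nM enzyme with 80 uM 4-MU alpha-D-galactopyranoside. The 20 min room-temperature reaction is stopped with 1M NaOH/1M glycine, pH 10.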
For orientation: A counterscreen serves to expose hits that act by an unwanted route or on another target.

Sequence of Alpha-galactosidase A (Homo sapiens) (P06280 whole entry, looked up): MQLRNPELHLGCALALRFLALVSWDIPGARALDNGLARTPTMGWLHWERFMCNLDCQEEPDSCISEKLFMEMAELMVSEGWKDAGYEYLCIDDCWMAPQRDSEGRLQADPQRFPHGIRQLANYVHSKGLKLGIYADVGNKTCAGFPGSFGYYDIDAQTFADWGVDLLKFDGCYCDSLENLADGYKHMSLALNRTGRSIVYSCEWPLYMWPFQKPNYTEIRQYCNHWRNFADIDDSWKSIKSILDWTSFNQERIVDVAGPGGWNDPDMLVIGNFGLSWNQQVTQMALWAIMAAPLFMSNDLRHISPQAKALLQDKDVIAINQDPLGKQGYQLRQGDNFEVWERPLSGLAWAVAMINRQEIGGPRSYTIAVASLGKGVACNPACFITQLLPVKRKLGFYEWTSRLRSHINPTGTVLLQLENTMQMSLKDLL

`Cc1ccc(S(=O)(=O)O)cc1C`: the Potency entry in test [1], in [2], in test [3], in test [4], in test [5] and in test [6] was “inactive” each time. For the same compound, the Potency result in [7] and in test [9] was “inactive” in each case. Also, the result in test [8] was inactive.

As for `C/C=C/C=C/C(=O)O`, the Potency entry in [1], in test [2], in test [3], in [4], in [5] and in test [6] was “inactive” in each case. Besides, the Potency result in test [7] and in test [9] was “inactive” throughout. Moreover, the call in test [8] was inactive.

As to `CO/N=C(/C(=O)N[C@@H]1C(=O)N2C(C(=O)O)=C(COC(N)=O)CS[C@H]12)c1ccco1`, the Potency entry in test [1], in [2], in test [3], in [4], in [5] and in [6] was “inactive” in each case. Besides, the Potency entry in test [7] and in test [9] was “inactive” throughout. In addition, the compound was classed as inactive in test [8].

With `O=c1n(CC2CO2)c(=O)n(CC2CO2)c(=O)n1CC1CO1` (configuration not stated), the Potency in test [1] is 25.1 µM (active); in test [3], 31.6 µM (active); in [4], 15.8 µM (active); in test [5], 25.1 µM (active); in test [6], 31.6 µM (active); in test [7], 39.8 µM (active). For the same compound, the Potency in test [9] is 39.8 µM (active).

Consider `OCc1ccccc1`, for which the Potency entry in test [1], in [2], in [3], in [4], in test [5] and in [6] was “inactive” each time. Besides, the Potency result in test [7] and in [9] was “inactive” in each case. In addition, the outcome in [8] was inactive.

In the case of `CC/C=C\C/C=C\C/C=C\CCCCCCCC(=O)O`, the Potency was 50.1 µM (active) in test [6] and 39.8 µM (active) in [7]. Besides, the Potency entry in test [9] was “inactive”.

On to `CCCCC`, for which the Potency entry in [1], in test [2], in test [3], in test [4], in [5] and in test [6] was “inactive” in each case. Also, the Potency result in test [7] and in [9] was “inactive” each time. Further, in test [8], the compound was called inactive.

As to `NC(N)=O`, the Potency result in test [1], in test [2], in test [3], in [4], in test [5] and in test [6] was “inactive” in each case. The Potency entry in test [7] and in test [9] was “inactive” each time. Besides, in [8], the call was inactive.

In the case of `CC[C@H]1OC(=O)[C@H](C)[C@@H](O[C@H]2C[C@@](C)(OC)[C@@H](O)[C@H](C)O2)[C@H](C)[C@@H](O[C@@H]2O[C@H](C)C[C@H](N(C)C)[C@H]2O)[C@](C)(O)C[C@@H](C)CN(C)[C@H](C)[C@@H](O)[C@]1(C)O`, the Potency result in test [1], in test [2], in [3], in test [4], in [5] and in [6] was “inactive” each time. Moreover, the Potency result in [7] and in [9] was “inactive” throughout. Besides, in test [8], the compound was classed as inactive.

Take `CC1=CC(=O)NS(=O)(=O)O1`: the Potency result in test [1], in test [2], in test [3], in test [4], in test [5] and in test [6] was “inactive” each time. The Potency result in test [7] and in test [9] was “inactive” in each case. Moreover, in [8], the result was inactive.

For the compound `COC(=O)c1ccccc1O`, the Potency entry in test [1], in [2], in [3], in [4], in test [5] and in test [6] was “inactive” each time. The Potency result in [7] and in test [9] was “inactive” in each case. Also, in [8], the compound was called inactive.

For `CC(C)(C)CC(C)(C)c1ccc(OCCO)cc1`, the Potency entry in test [1], in test [2], in test [3], in test [4], in test [5] and in test [6] was “inactive” throughout. Besides, the Potency result in [7] and in test [9] was “inactive” each time. In addition, the result in test [8] was inactive.

Take `ClC(Cl)Cl`: the Potency result in test [1], in [2], in [3], in test [4], in test [5] and in test [6] was “inactive” throughout. Moreover, the Potency entry in test [7] and in test [9] was “inactive” in each case. The result in test [8] was inactive.

Regarding `Oc1cccc(O)c1O`, the Potency result in [1], in [2], in test [3], in test [4], in [5] and in [9] was “inactive” in each case. Moreover, the compound was called inactive in test [8].

As for `CCCCO`, the Potency result in [1], in test [2], in [3], in [4], in test [5] and in [6] was “inactive” throughout. Further, the Potency entry in test [7] and in [9] was “inactive” in each case. In addition, the outcome in test [8] was inactive.

For the compound `NCCN`, the Potency result in test [1], in test [2], in test [3], in test [4], in test [5] and in [6] was “inactive” throughout. The Potency entry in [7] and in test [9] was “inactive” in each case. In addition, the result in test [8] was inactive.

In the case of `C[C@@](Cc1ccc(O)c(O)c1)(NN)C(=O)O`, the compound was called inactive in test [10].

Turning to `C=C1C(CCl)(CCl)C2(Cl)C(Cl)C(Cl)C1(Cl)C2(Cl)Cl` (configuration not stated), the Potency in [1] is 39.8 µM (active); in [2], 50.1 µM (active); in [3] it was 50.1 µM (active); in test [4], 50.1 µM (active); in test [5], 50.1 µM (active); in [6], 39.8 µM (active). For the same compound, the Potency was 39.8 µM (active) in test [7] and 50.1 µM (active) in test [9].

Consider `C[C@H](CCC(=O)O)[C@H]1CC[C@H]2[C@@H]3[C@H](O)C[C@@H]4C[C@H](O)CC[C@]4(C)[C@H]3C[C@H](O)[C@]12C`, for which the Potency result in [1], in test [2], in test [3], in test [4], in test [5] and in test [6] was “inactive” each time. Also, the Potency entry in test [7] and in test [9] was “inactive” each time. Also, the outcome in test [8] was inactive.
